An excerpt weighted towards active compounds, which were near 7.4% of everything screened.
ELG1 genotoxic: qHTS screen for small molecules that induce genotoxicity in human embryonic kidney (HEK293T) cells expressing luciferase-tagged ELG1; HEK293T ELG1-luciferase reporter, luminescence, 16 h; Potency, µM (highest dose often 46 µM), for the others: at the highest dose activity change, positive = activation, hits mostly activators; 330,000 tested, 1.3% active; also: % of control where 0% means no effect; nearly all actives have a fitted effect of over 60% in size
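Luminescence read-out: rising ELG1-luciferase signal, reflecting elevated ELG1 protein under genetic stress, flags genotoxic compounds. Cells were treated for 16 hr at 37 °C before ONE-Glo detection.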
p53 reactivation: qHTS assay for re-activators of p53 using a Luc reporter; 320,000 tested, 0.063% active; H1299 p53-A138V BP100-luciferase reporter, luminescence, 24 h; Potency, µM (titrated, usually from 92.2 µM), without a hit: at the highest dose activity change, positive = activation, usual class: activators; AID 504706, 2011; also: % of control where 0% means no effect; nearly all actives have a fitted effect of over 45% in size
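p53-null H1299 cells stably carrying temperature-sensitive p53-A138V and a BP100-luciferase reporter were pinned with compounds (4-point, 1:5 series) and held 24 hrs at 37 deg C. Luminescence was read 10 min after detection reagent.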
Rab9 promoter act: qHTS Assay for Rab9 Promoter Activators; AID 485297, 2010; 320,000 tested, 2.8% active; Potency, µM (highest dose often 9.22 µM), without a hit: top-dose activation, negative = inhibition, most hits filed as activators; Huh7 Rab9 promoter-luciferase reporter, luminescence, 24 h; also: % of control where 0% means no effect; nearly all actives have a fitted effect of over 60% in size
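Luminescence from Amplite-detected luciferase (10 minutes, ambient) reports Rab9 promoter activation. Before that, stable Rab9-luciferase Huh7 cells (1500/well, reduced-serum OP-MEM I plus 10% FBS) were exposed to compound for 24 hours at 37C.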
NPC1 promoter act: qHTS Assay for NPC1 Promoter Activators. Huh7 NPC1 promoter luciferase reporter, 24 h. AID 485313, 2010. Potency, µM (top dose mostly 9.22 µM), for the others: at the highest dose activation, hits mostly activators. 320,000 tested, 2.4% active; also: % of control where 0% means no effect; nearly all actives have a fitted effect of over 60% in size
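NPC1 promoter–luciferase Huh7 cells; 24 h compound; luminescence.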
FLuc counter: qHTS profiling assay for firefly luciferase inhibitor/activator using purifed enzyme and Km concentrations of substrates (counterscreen for miR-21 project). purified FLuc, Km substrates, luminescence inhibition. Potency, µM (top dose mostly 57.5 µM), without a hit: at the top dose activity change, negative = inhibition, hits mostly inhibitors. 360,000 tested, 6.9% active. AID 588342, 2011;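 also: plate controls were vehicle for no effect and reference inhibitor for full effect; nearly all actives have a fitted effect of over 55% in size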
Target sequence (P08659 whole entry, looked up): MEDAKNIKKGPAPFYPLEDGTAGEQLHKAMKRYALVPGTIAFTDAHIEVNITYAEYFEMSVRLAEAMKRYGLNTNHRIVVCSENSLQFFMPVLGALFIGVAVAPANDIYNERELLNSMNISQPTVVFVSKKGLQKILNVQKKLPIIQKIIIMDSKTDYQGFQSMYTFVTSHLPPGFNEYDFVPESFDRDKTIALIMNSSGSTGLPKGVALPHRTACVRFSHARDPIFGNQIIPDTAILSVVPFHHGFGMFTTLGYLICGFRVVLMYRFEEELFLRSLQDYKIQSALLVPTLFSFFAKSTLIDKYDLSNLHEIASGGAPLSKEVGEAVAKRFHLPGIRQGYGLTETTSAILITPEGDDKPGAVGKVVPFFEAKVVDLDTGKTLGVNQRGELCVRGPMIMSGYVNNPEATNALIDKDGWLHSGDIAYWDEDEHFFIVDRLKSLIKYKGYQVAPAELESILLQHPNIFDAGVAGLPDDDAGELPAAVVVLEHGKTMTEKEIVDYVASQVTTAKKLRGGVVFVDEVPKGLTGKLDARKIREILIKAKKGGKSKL
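Purified P. pyralis luciferase (10nM final) with 10uM D-luciferin and 10uM ATP (Km levels) in 50mM Tris acetate pH 7.5, 10mM Mg acetate, 0.01% Tween-20, 0.05% BSA; qHTS 6-point titration, ~60 µM downward; luminescence read.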
SMN2 splice up: qHTS Assay for Enhancers of SMN2 Splice Variant Expression; HEK293 SMN2-luciferase splicing reporter, luminescence, 30-36 h; Potency, µM (highest dose often 46.1 µM), without a hit: at the highest dose activity change, positive = activation, most hits filed as activators; 210,000 tested, 2.8% active; AID 1458, 2008; also: % of control where 0% means no effect; nearly all actives have a fitted effect of over 55% in size
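HEK293 cells carry an SMN2 […]–luciferase reporter in which exon 7 inclusion puts luciferase in frame. Cells were plated 10-12 h before compound addition, then incubated 30-36 h at 37C. ONE-Glo luminescence was read; sodium butyrate at 4.5 mM final served as control.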
* = called active by the depositor; ? = inconclusive; / = no result given; [ ] = remark or other dose. Calls follow the shape of the dose curve; as a rule, active = well fitted curve in the direction sought with a large enough effect; inconclusive = small, poorly fitted or top-dose-only effect, or another doubt; inactive = no such curve, though single readings can be large; an effect the other way counts as inactive or inconclusive. Potency is read from the fitted curve at half-maximal effect.

SMILES	ELG1 genotoxic	p53 reactivation	Rab9 promoter act	NPC1 promoter act	FLuc counter	SMN2 splice up
Cc1nc2ccc(C(=O)OCc3ccccc3Br)cc2nc1C	?	?	1.12µM*	3.16µM*	12µM*	8.2%
COc1ccc(NC(=O)c2ccccc2F)cc1Cl	9.2µM*	?	2.24µM*	2.24µM*	9.53µM*	?
CCOC(=O)c1cnc2cc(-c3ccc(Br)cc3)nn2c1C	?	/	2.82µM*	?	?	/
Cc1cc(NC(=O)c2ccccc2)no1	?	13.3%	?	?	23.9µM*	/
Cc1cc(NC(=O)c2ccc(C)c([N+](=O)[O-])c2)no1	4.3%	0.3%	1.7%	10.1%	-3.9%	/
CCc1ccc(-n2nc(CO)c(C(=O)NC)n2)cc1	/	/	/	/	15.1µM*	?
Cc1ccc(-c2nn(-c3ccccc3)cc2C(=O)NCCCN2CCOCC2)cc1	1.5%	23.6%	4.7%	9.4%	?	/
c1csc(-c2nc3c4ccccc4c4ccccc4c3[nH]2)c1	-12.7%	-0.2%	-7.0%	-3.8%	15.1µM*	-10.0%
CC(Cc1cccnc1)NC(=O)c1cc(COc2c(F)cccc2F)on1 (stereo not given)	-8.0%	-0.7%	11.5%	-5.6%	3.8%	/
Cc1ccc(-c2nnn(CC(=O)N(CC(=O)NCCC(C)C)c3ccc(F)cc3)n2)cc1	/	/	/	/	2.9%	-9.3%
Cc1ccc(NC(=O)c2ccc(Cl)c(NC(=O)c3cccs3)c2)cc1	3.3%	28.5%	8.6%	22.0%	10.7µM*	/
CN(C)c1ccc(C(=O)OCC(=O)N2CCCCCC2)cc1	10.8%	18.7%	3.55µM*	?	?	21.9%
COc1cc(C(=O)Nc2nc(-c3cccs3)cs2)cc(OC)c1OC	-4.8%	-10.5%	-1.2%	-3.6%	-1.4%	?
N#C/C(=C/c1ccc(N2CCOCC2)o1)C(=O)Nc1ccccc1	?	?	2µM*	2µM*	2.69µM*	14.1µM*
Cc1nc(N/N=C/c2ccc(O)cc2)c2cnn(-c3ccccc3)c2n1	-7.4%	-0.9%	-3.7%	-0.8%	?	19.2%
Cc1cc(=O)n(Cc2ccc(Br)cc2F)c2c1c(C)nn2-c1ccccc1	/	/	/	/	2.2%	/
COc1ccc(-c2noc(CCc3ccccc3)n2)cc1	?	16.0%	?	?	15.1µM*	22.7%
CCOc1ccc(NC(=O)CC2C(=O)N(c3cccc(C)c3)C(=O)N2Cc2ccco2)cc1 (stereo not given)	/	/	/	/	3.7%	/
Cc1ccc(F)cc1NC(=O)CCc1c(C)nn(-c2ccc(N3CCCC3)nn2)c1C	/	/	/	/	-16.9%	/
Cn1c(=NC(=O)CS(=O)(=O)c2ccccc2)sc2ccccc21	11.5%	?	?	?	2.0%	/
COc1ccccc1/C=N/OCc1cc(C(C)=O)ccc1OC	2.9%	-2.5%	-1.0%[1.84 µM]	-3.4%	-7.4%	/
Cc1ccccc1-n1sc2cc(F)ccc2c1=O	-10.3%	-7.3%	4.7%	10.4%	10.7µM*	-47.8%
O=C(O)COCC(=O)Nc1ccc2c(c1)oc1ccccc12	1.1%	1.4%	-0.4%	-1.6%	16.9µM*	/
COc1ccc(NC(=O)c2ccccc2-c2ccccc2C(=O)O)cc1	-1.5%	17.4%	-3.0%	0.3%	3.3%	/
COc1cccc(/C=N/Nc2nc(C)cc(=O)[nH]2)c1OC	10.2%	0.1%	14.5%	25.9%	?	/
SMILES	ELG1 genotoxic	p53 reactivation	Rab9 promoter act	NPC1 promoter act	FLuc counter	SMN2 splice up
Cc1ccc(CSC2=Nc3ccccc3C3=NC(CC(=O)NCc4ccco4)C(=O)N23)cc1 (stereo not given)	5.6%	?	-4.1%	9.1%	?	11.2µM*
CCn1c(-c2ccccn2)nc2cc(S(=O)(=O)N(C)C)ccc21	7.7%	8.7%	27.0%	18.0%	21.3µM*	/
CCOC(=O)N1CCN(C(=O)CSc2ccc(-c3ccc(OC)c(OC)c3)nn2)CC1	-13.7%	-2.6%	5.5%	1.5%	16.9µM*	2.1%
COc1ccc2[nH]cc(CCNc3ncncc3-c3ccc(N(C)C)cc3)c2c1	/	/	/	/	/	-3.9%
CCn1c(-c2cc(-c3ccc(C)c(C)c3)nc3ccccc23)n[nH]c1=S	8.9%	6.4%	2.6%	-1.6%	3.01µM*	/
Cc1csc(NC(=O)c2cc(C)oc2C)n1	12.4%	?	?	?	21.3µM*	58.0%
CCOC(=O)c1ccccc1NC(=O)NC(C)c1c(-n2cccc2)sc(C)c1C (stereo not given)	/	/	/	/	-8.2%	-3.2%
O=C(N[C@@H](Cc1c[nH]c2ccccc12)C(=O)O)c1ccc(Cl)cc1	-4.0%	0.3%	11.6%	-1.4%	16.9µM*	6.3%
O=C(Nc1cccc(S(=O)(=O)N2CCCCC2)c1)c1cc2ccccc2o1	-9.3%	10.1%	13.3%	0.4%	8.49µM*	/
O=C(Nc1ccc(Br)cc1)N1CCc2ccccc2C1	?	-8.1%	2.82µM*	2.82µM*	10.7µM*	/
O=C(Nc1nnc(-c2ccc3c(c2)OCCO3)o1)C1CCCCC1	?	3.7%	2.51µM*	3.55µM*	?	?
CCCCN1C=CC(=C2C(=O)c3ccccc3C2=O)C=C1	?	-5.5%	0.0316µM*	?	0.135µM*	-66.8%
O=C(NCc1ccccc1)c1noc2c1CCCCC2	?	?	1.58µM*	3.55µM*	21.3µM*	25.1µM*
COc1cc(C(=O)Oc2ccccc2/C=N/NC(=O)c2ccc(C)c(Cl)c2)cc(OC)c1OC	?	?	-33.1%	-22.8%	-1.3%	-95.9%
O=c1oc2ccc(Br)cc2cc1-c1nc(-c2ccccc2)no1	/	/	/	/	-0.9%	12.2%
COc1ccccc1C(=O)Nc1ccc2nc(N3CCC(C)CC3)cc(C)c2c1	/	/	/	/	0.2%	-114.3%
COc1ccc(-c2oc3ncnc(NCCCN4CCOCC4)c3c2-c2ccc(OC)cc2)cc1	-3.9%	-11.6%	-3.0%	-0.7%	2.1%	-15.9%
CN=C1NN=C(c2cc(C)n(-c3ccc(Cl)cc3)c2C)CS1	?	7.6%	2.51µM*	3.98µM*	4.78µM*	-7.3%
Cc1ccc(OCC(=O)Nc2ccc(S(=O)(=O)N3CCOCC3)cc2)c(Br)c1	?	-4.7%	8.0%	-0.4%	2.8%	/
Cc1cccc(Oc2ccc(NC(=O)c3ccccc3C(=O)O)cc2)c1C	-1.5%	-2.0%	-1.7%	-0.3%	19µM*	-13.8%
COc1ccc(-c2ccc(CCC(=O)O)n2-c2ccc(Cl)cc2C)cc1	/	/	/	/	?	0.7%
CCN(CC(=O)Nc1c(F)cccc1F)C(=O)c1cc(C)oc1C	-0.5%	-4.8%	-6.9%	-11.9%	4.9%	/
CC(C)[C@@H]1CC[C@@H](C)C[C@@H]1P(=O)(c1ccccc1)c1ccccc1	/	/	-3.6%[46.1 µM]	-7.9%[46.1 µM]	/	/
